# Reference: PubChem BioAssay (Tox21)
# Inconclusive results are not listed. Unmarked numbers belong to inactive results. Calls of active or inactive are those of the source. Calls follow the shape of the dose curve; as a rule, active = well fitted activation curve with a large enough effect in the signal ratio in the repeat runs (not every such curve was filed as active); inconclusive = weak or mixed curves; inactive = flat fitted curve, though single readings scatter; the % refers to the signal ratio.
# Assay: qHTS assay to identify small molecule agonists of H2AX (AID 1224845)
# Details: CHO-K1 phospho-H2AX Ser139 HTRF, 3 h; series mostly up to 70.9 µM; activation (H2AX phosphorylation): at the top concentration
# Outline: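 Wild-type CHO-K1 cells, plated overnight, exposed 3hr at 37C to 15 concentrations (0.76% DMSO final). Lysed, then HTRF anti-pH2AX (S139) cryptate and anti-H2AX-d2 antibodies, 24 hr room temperature; 665/620 nm emission read.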
# % is scaled to controls: 0 for no effect and ±100 for the full control effect.
SMILES,activation (H2AX phosphorylation),outcome
NC(CSCC(=O)O)C(=O)O (stereo not given),-2.23%,
O=C1CCCCCCCCCCCN1,,inactive
COc1ccc(CCN(C)CCCC(C#N)(c2cc(OC)c(OC)c(OC)c2)C(C)C)cc1OC (stereo not given),-0.0274%,
Cc1cnc(NS(=O)(=O)c2ccc(N)cc2)nc1,0.704%,
CC(=O)N(CC(O)CO)c1c(I)c(C(=O)NCCO)c(I)c(C(=O)NCC(O)CO)c1I (stereo not given),-1.87%,
C/C=C(\C)C#N,0.688% [at 154 µM],
COC(=O)CCSCCC(=O)OC,-1.66% [at 154 µM],
COc1ccccc1OCC(O)CN1CCN(CC(=O)Nc2c(C)cccc2C)CC1 (stereo not given),-1.48%,
CN(C)CCCSc1ccccc1NC(=O)/C=C/c1ccccc1,-0.273%,
CC(=O)OCC(=O)[C@@]1(O)CC[C@H]2[C@@H]3CCC4=CC(=O)CC[C@]4(C)[C@H]3C(=O)C[C@@]21C,0.763%,
N=C(N)c1ccc(OCCCOc2ccc(C(=N)N)cc2)cc1,1.2%,
CCC=O,2.51% [at 154 µM],
Nc1ccccc1S(=O)(=O)O,1.64% [at 154 µM],
Nc1nc2c(ncn2COC(CO)CO)c(=O)[nH]1,3.61%,
CCN(CC)CCOCCOC(=O)C1(c2ccccc2)CCCC1,-1.49%,
C[C@H]1C[C@@H](O)CC(C)(C)C1,-1.21% [at 154 µM],
CC/C=C\CCOC(C)=O,-1.23% [at 154 µM],

# Assay: qHTS assay to identify small molecule agonists of the hypoxia (HIF-1) signaling pathway (AID 1224846)
# Details: HRE-bla ME-180 cells, beta-lactamase ratio, 17 h; series mostly up to 76.8 µM; activation: at the top concentration
# Outline: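 A low-serum medium (0.5% dialyzed FBS) holding 2,000 HRE-bla ME-180 cells per well is preincubated for 5 hrs, dosed with compounds by pintool, and kept a further 17 hrs at 37C, 5% CO2 before CCF4-AM FRET detection of beta-lactamase.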
SMILES,activation,outcome
O=C(O)CNC(=O)c1ccc([N+](=O)[O-])cc1,-1%,
Cn1cc(S(C)=O)c(=O)c2ccc(F)cc21 (stereo not given),-0.204% [at 35.5 µM],
C=CCOCC(CC)(CO)COCC=C,-1.91%,
CC(=O)Nc1ccc(S(N)(=O)=O)cc1,-1.26%,
C=C1CC[C@H]2C[C@@H]1C2(C)C,-0.184%,
CCCCCCCCS(=O)(=O)Cl,-1.63%,
C=C[Si](OC(=C)C)(OC(=C)C)OC(=C)C,0%,
O=C1NC(=O)[C@@]2(CCOc3ccc(F)cc32)N1,-1.68% [at 35.5 µM],
CC/C=C\CC/C=C/CO,-1.17%,
CN1CCCC1,0.709%,
O=c1cc(CO)occ1O,-0.23% [at 35.5 µM],
CC(=O)CC(C)C,0.141%,
CO[Si](CCCOCC1CO1)(OC)OC (stereo not given),-0.208%,
O=c1cc(-c2ccccc2)oc2ccccc12,1.28%,
COc1ccc2c(c1)CCCC2=O,-0.89% [at 35.5 µM],
NC(=O)c1cn(Cc2c(F)cccc2F)nn1,0.424% [at 35.5 µM],
NC(CSCC(=O)O)C(=O)O (stereo not given),-0.291% [at 35.5 µM],
O=C1CCCCCCCCCCCN1,,inactive
Cc1cnc(NS(=O)(=O)c2ccc(N)cc2)nc1,-0.428% [at 35.5 µM],
CC(=O)N(CC(O)CO)c1c(I)c(C(=O)NCCO)c(I)c(C(=O)NCC(O)CO)c1I (stereo not given),0.214% [at 35.5 µM],
C/C=C(\C)C#N,0.0605%,
COC(=O)CCSCCC(=O)OC,-1.83%,
CN(C)CCCSc1ccccc1NC(=O)/C=C/c1ccccc1,-0.532% [at 35.5 µM],
N=C(N)c1ccc(OCCCOc2ccc(C(=N)N)cc2)cc1,-0.56% [at 35.5 µM],
CCC=O,-0.161%,
Nc1ccccc1S(=O)(=O)O,0.0807%,
C[C@H]1C[C@@H](O)CC(C)(C)C1,-1.17%,
CC/C=C\CCOC(C)=O,-0.0654%,
